Laboratory results from PubChem BioAssay AID624133 (Broad Institute, 2012).
Among all 1,600 compounds or so, about 1,300 (81%) were called active. No rule for the calls is given here. So high a share suggests a set chosen from earlier hits. Only a sample is shown. Results with a measured potency or affinity are listed apart.

assay: control 3'UTR Renilla luciferase suppression, dose response, counter-screen for Shn3 inhibitor project, cell-based, Clone20-Shn3RL, cherry-picked (AID 624133); details: Clone20-Shn3RL cells, Renilla luciferase luminescence, 24 h; at 35 µM (top of the series) unless noted;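 also: 0% = neutral control wells and -100% = positive control wells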

| Structure (SMILES) | activity change, negative = inhibition |
| --- | --- |
| CCn1nnc2cc(C(=O)Nc3cc(Cl)ccc3C)ccc21 | -11.1% |
| CCOC(=O)c1c(C)[nH]c(C(=O)COC(=O)[C@H](C)N2C(=O)C3CCCCC3C2=O)c1C (stereo partly drawn) | -5% |
| O=C(Nc1cccc(-c2ccc(N3CCCCC3)nn2)c1)C(F)(F)F | -50% |
| Nc1c(Br)cc2c(c1Br)C(O)c1ccccc1-2 (stereo not drawn) | 22.2% |
| CCCOc1ccc2oc(=O)c3c(c2c1)CCCN3C(=O)CN1CCN(c2ncccn2)CC1 | 133% |
| COc1ccc(CN(C(=O)CSc2nnc(-c3ccc(F)cc3)o2)c2ccc(F)cc2)cc1 | 16.7% |
| CSc1cccc(NS(=O)(=O)c2ccc3c(c2)CCN3C(C)=O)c1 | 400% |
| COc1cc(SC)ccc1C(=O)Nc1nc2ccccc2[nH]1 | -90% |
| Cc1cccc(CSc2cccc3cccnc23)c1 | 49.1% |
| O=C(NCc1ccccc1C(F)(F)F)c1cccc2c1C(=O)c1ccc(N3CCC(N4CCCCC4)CC3)cc1S2(=O)=O | -33.6% |
| CC(C)n1c(/C=C/[C@@H](O)C[C@@H](O)CC(=O)O)c(-c2ccc(F)cc2)c2ccccc21 | -100% |
| O=c1cc(-c2ccc(O)cc2)oc2ccc3ccccc3c12 | 91.7% |
| Cn1cc([N+](=O)[O-])c(C(=O)Nc2sc3c(c2C#N)CCC3)n1 | -10.8% |
| O=C(COC(=O)/C=C/c1ccc(OC(F)F)cc1)Nc1ccc2[nH]c(=O)[nH]c2c1 | -21.3% |
| O=C(Nc1nc2cc3c(cc2s1)OCCO3)C1=COCCO1 | 45.8% |
| Cc1cccc(-c2noc(CN(C(=O)C(c3ccccc3)c3ccccc3)C(C)C)n2)c1 | -29.9% |
| CC1=NOC(=O)/C1=C\c1ccc(-c2ccccc2Br)o1 | 35.7% |
| COc1ccc(NS(=O)(=O)c2ccc3ccccc3c2)c2ncccc12 | 293% |
| Cc1nc2scc(C)n2c(=O)c1S(=O)(=O)Nc1ccc(N2CCOCC2)c(Cl)c1 | 62.5% |
| Nc1nnc(SCC(=O)Nc2ccc(N3CCOCC3)cc2)s1 | 45.8% |
| CCOc1cc(/C=C2\C(=O)ON=C2C)ccc1OCc1ccccc1 | -100% |
| O=C(Nc1ccc(Cl)cc1)Nc1ccc(N2CCCC2)c(S(=O)(=O)Nc2ccccc2Cl)c1 | -17.1% [at 16 µM] |
| COc1ccc(CNC(=O)C(c2ccc(C)cc2)N(Cc2cccs2)C(=O)c2ccc3c(c2)OCCO3)cc1 (stereo not drawn) | 50% |
| COc1ccc(CCNC(=O)CCC(=O)N2CCOc3ccc(Cl)cc32)cc1OC | -107% |
| CCc1ccc(OCCNc2cc(N3CCNC(C)C3)ccc2[N+](=O)[O-])cc1 (stereo not drawn) | -83.3% |
| O=S(=O)(c1ccc(Cl)cc1)n1ccc2cccnc21 | 6.94% |
| Cc1ccc(C)c(S(=O)(=O)Nc2ccc(-n3cnnn3)cc2)c1 | 276% |
| COc1ccc(C(=O)OCC(=O)Nc2ccc3[nH]c(=O)[nH]c3c2)cc1 | 62.5% |
